Reference: ChEMBL document CHEMBL2218924, “A broad activity screen in support of a chemogenomic map for kinase signalling research and drug discovery” (Biochem J, 2013)

Assays:
[1] = molecular target: T1, Rhodopsin kinase GRK7 (Homo sapiens) (UniProt Q8WTQ7); settings: at 10 µM
T1 sequence (whole entry): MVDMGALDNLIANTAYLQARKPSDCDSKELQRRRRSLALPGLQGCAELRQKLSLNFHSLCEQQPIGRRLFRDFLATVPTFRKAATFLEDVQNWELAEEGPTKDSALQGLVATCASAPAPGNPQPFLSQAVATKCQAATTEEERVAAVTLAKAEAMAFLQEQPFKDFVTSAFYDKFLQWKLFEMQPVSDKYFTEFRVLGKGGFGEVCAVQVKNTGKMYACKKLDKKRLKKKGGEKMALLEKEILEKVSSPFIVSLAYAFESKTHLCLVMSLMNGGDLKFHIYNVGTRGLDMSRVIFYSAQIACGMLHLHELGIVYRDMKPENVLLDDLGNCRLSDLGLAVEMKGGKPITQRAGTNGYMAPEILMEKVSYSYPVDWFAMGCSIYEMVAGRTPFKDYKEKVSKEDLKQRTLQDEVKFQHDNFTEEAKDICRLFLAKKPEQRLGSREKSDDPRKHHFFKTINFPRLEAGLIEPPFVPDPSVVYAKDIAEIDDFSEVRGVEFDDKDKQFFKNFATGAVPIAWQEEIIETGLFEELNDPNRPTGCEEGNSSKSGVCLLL

[2] = molecular target: Glycogen synthase kinase-3 alpha (Homo sapiens) (UniProt P49840); settings: at 1 µM
Chain of Glycogen synthase kinase-3 alpha (Homo sapiens) (P49840 2-483 limits assumed): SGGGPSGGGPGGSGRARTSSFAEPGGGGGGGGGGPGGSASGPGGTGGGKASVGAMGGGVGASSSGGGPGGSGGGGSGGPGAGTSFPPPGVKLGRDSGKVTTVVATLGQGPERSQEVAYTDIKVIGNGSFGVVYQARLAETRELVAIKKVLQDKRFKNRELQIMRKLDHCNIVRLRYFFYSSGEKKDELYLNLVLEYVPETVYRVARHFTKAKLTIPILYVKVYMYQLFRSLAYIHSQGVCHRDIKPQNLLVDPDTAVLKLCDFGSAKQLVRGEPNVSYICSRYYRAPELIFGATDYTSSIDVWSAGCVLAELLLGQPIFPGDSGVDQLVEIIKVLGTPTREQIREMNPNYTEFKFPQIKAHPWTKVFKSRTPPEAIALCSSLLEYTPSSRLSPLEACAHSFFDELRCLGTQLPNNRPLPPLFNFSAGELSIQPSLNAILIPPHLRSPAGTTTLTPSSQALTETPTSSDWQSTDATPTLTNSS

[3] = molecular target: Glycogen synthase kinase-3 alpha (Homo sapiens) (UniProt P49840); settings: at 10 µM
[4] = molecular target: Glycogen synthase kinase-3 beta (Homo sapiens) (UniProt P49841); settings: at 1 µM
[5] = molecular target: Glycogen synthase kinase-3 beta (Homo sapiens) (UniProt P49841); settings: at 10 µM
[6] = molecular target: Homeodomain-interacting protein kinase 1 (Homo sapiens) (UniProt Q86Z02); settings: at 1 µM
Chain of Homeodomain-interacting protein kinase 1 (Homo sapiens) (Q86Z02 whole entry, looked up): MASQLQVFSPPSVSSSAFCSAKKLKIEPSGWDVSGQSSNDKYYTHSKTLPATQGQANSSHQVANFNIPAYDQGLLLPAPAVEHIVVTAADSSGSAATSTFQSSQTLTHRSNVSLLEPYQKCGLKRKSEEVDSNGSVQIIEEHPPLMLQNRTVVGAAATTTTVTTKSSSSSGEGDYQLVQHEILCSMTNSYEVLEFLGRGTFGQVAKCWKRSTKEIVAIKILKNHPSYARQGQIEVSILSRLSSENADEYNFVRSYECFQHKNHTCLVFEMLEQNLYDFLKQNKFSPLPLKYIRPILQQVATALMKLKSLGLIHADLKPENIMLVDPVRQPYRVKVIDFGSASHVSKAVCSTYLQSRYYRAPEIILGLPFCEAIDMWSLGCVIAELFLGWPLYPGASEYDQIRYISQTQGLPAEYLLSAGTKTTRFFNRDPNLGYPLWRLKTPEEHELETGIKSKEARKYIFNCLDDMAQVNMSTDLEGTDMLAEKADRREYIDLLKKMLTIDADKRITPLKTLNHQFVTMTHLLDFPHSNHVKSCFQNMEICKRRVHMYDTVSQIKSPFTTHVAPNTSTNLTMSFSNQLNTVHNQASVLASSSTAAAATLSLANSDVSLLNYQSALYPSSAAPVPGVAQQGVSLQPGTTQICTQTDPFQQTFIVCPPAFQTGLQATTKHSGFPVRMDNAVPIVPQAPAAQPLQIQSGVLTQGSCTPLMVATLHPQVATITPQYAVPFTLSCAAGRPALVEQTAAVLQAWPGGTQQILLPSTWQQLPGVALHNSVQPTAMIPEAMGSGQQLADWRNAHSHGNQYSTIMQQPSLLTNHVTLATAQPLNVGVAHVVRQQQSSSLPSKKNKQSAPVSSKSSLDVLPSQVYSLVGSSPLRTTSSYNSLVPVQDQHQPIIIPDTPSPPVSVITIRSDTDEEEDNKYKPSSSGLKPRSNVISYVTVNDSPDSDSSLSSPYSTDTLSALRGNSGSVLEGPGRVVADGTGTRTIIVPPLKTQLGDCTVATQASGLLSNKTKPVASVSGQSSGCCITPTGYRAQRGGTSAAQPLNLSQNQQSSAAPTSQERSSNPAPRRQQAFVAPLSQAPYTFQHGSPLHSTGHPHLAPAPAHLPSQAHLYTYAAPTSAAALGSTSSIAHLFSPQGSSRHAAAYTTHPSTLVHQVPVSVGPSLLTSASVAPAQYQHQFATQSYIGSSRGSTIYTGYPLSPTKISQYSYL

[7] = molecular target: Homeodomain-interacting protein kinase 1 (Homo sapiens) (UniProt Q86Z02); settings: at 10 µM
[8] = molecular target: Homeodomain-interacting protein kinase 2 (Homo sapiens) (UniProt Q9H2X6); settings: at 1 µM
Chain of Homeodomain-interacting protein kinase 2 (Homo sapiens) (Q9H2X6 whole entry, looked up): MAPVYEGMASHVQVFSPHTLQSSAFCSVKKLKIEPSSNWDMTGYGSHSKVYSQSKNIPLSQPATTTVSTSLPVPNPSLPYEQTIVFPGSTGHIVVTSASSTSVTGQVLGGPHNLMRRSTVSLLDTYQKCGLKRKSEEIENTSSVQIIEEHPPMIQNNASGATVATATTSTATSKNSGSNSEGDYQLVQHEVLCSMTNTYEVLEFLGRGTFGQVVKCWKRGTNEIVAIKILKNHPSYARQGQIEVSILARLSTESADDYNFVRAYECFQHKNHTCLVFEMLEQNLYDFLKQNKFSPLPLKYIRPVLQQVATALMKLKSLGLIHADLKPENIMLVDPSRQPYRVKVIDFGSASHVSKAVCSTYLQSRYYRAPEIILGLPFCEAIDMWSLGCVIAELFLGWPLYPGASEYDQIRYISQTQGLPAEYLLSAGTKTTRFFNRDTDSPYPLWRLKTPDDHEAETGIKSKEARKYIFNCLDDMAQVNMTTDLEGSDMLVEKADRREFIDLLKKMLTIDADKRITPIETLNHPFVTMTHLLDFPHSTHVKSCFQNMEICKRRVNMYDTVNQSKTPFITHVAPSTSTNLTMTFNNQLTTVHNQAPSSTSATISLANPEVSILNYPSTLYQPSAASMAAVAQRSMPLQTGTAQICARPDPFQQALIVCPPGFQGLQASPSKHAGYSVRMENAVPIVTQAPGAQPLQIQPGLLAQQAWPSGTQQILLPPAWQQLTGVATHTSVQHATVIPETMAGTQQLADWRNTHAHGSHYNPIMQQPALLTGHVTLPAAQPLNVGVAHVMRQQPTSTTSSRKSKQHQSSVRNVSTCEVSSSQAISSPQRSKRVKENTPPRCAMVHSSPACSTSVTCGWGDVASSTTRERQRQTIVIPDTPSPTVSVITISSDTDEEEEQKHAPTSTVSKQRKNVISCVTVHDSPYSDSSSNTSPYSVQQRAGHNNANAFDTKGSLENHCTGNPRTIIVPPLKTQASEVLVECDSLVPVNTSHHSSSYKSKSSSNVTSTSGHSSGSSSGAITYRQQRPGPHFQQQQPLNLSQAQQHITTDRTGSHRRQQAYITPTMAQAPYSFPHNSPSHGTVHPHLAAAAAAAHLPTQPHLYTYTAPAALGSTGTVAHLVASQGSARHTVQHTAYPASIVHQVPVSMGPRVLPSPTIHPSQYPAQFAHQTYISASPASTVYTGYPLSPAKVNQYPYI

[9] = molecular target: Homeodomain-interacting protein kinase 2 (Homo sapiens) (UniProt Q9H2X6); settings: at 10 µM
[10] = molecular target: Homeodomain-interacting protein kinase 3 (Homo sapiens) (UniProt Q9H422); settings: at 1 µM
[11] = molecular target: Homeodomain-interacting protein kinase 3 (Homo sapiens) (UniProt Q9H422); settings: at 10 µM
[12] = molecular target: T2, Serine/threonine-protein kinase haspin (Homo sapiens) (UniProt Q8TF76); settings: at 1 µM
T2 sequence (whole entry): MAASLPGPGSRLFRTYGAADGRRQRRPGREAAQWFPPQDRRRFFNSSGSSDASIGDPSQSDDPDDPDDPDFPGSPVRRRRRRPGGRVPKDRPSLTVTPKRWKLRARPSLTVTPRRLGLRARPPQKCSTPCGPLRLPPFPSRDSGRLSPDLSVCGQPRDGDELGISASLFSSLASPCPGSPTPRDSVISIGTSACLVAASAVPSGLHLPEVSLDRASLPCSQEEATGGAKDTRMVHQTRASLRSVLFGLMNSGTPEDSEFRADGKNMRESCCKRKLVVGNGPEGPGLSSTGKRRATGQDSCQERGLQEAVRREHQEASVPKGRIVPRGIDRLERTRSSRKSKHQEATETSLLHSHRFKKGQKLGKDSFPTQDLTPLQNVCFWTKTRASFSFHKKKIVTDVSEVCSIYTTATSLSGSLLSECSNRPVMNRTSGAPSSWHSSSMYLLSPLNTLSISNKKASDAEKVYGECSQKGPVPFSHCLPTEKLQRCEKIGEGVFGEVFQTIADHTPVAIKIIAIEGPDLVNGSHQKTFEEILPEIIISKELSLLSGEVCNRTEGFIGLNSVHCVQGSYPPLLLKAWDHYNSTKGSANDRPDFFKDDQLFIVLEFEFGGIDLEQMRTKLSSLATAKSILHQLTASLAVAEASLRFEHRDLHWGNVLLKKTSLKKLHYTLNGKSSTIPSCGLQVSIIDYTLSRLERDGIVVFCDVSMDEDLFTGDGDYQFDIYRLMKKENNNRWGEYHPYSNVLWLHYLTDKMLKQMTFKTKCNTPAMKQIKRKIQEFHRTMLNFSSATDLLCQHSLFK

[13] = molecular target: T2, Serine/threonine-protein kinase haspin (Homo sapiens); settings: at 10 µM
[14] = molecular target: Tyrosine-protein kinase HCK (Homo sapiens) (UniProt P08631); settings: at 1 µM
Chain of Tyrosine-protein kinase HCK (Homo sapiens) (P08631 2-526 limits assumed): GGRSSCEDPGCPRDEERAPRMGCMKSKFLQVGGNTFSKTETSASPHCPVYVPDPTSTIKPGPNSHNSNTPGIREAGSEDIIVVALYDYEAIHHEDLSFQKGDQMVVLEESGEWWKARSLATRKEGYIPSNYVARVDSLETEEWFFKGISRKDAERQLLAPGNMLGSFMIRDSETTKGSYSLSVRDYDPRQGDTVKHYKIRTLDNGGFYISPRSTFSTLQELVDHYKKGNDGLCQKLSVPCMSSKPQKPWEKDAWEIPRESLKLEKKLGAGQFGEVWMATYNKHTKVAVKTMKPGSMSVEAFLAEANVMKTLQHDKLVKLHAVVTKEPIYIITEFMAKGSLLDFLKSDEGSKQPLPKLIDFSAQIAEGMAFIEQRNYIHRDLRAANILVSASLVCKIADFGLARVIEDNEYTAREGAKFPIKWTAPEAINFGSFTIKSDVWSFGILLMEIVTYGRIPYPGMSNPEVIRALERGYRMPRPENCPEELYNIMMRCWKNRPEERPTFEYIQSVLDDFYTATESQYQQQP

[15] = molecular target: Tyrosine-protein kinase HCK (Homo sapiens) (UniProt P08631); settings: at 10 µM
[16] = molecular target: Tyrosine-protein kinase HCK (Homo sapiens) (UniProt P08631); settings: at 1 µM; remark: listed apart in the source
[17] = molecular target: Tyrosine-protein kinase HCK (Homo sapiens) (UniProt P08631); settings: at 10 µM; remark: listed apart in the source
[18] = molecular target: Insulin-like growth factor 1 receptor (Homo sapiens) (UniProt P08069); settings: at 1 µM
Chain of Insulin-like growth factor 1 receptor (Homo sapiens) (P08069 31-736 limits assumed): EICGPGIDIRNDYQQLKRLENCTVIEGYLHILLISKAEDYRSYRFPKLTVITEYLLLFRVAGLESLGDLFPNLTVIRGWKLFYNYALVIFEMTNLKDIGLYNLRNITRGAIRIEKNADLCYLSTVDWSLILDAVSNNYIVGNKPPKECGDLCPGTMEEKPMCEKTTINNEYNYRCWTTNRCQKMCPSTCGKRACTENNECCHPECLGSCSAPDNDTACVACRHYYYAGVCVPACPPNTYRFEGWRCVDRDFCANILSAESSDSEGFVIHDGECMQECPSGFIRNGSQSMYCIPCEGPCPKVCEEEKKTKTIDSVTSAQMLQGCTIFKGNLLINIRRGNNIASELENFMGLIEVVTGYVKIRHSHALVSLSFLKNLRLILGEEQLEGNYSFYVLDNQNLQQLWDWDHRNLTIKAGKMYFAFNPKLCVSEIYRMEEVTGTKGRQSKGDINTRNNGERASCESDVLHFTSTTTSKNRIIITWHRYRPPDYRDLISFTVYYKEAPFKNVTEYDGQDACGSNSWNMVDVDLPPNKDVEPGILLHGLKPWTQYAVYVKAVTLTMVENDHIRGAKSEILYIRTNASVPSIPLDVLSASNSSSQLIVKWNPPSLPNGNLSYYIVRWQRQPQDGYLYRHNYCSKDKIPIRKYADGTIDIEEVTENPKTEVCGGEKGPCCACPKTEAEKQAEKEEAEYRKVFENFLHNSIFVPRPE
Chain of Insulin-like growth factor 1 receptor (Homo sapiens) (P08069 741-1367 limits assumed): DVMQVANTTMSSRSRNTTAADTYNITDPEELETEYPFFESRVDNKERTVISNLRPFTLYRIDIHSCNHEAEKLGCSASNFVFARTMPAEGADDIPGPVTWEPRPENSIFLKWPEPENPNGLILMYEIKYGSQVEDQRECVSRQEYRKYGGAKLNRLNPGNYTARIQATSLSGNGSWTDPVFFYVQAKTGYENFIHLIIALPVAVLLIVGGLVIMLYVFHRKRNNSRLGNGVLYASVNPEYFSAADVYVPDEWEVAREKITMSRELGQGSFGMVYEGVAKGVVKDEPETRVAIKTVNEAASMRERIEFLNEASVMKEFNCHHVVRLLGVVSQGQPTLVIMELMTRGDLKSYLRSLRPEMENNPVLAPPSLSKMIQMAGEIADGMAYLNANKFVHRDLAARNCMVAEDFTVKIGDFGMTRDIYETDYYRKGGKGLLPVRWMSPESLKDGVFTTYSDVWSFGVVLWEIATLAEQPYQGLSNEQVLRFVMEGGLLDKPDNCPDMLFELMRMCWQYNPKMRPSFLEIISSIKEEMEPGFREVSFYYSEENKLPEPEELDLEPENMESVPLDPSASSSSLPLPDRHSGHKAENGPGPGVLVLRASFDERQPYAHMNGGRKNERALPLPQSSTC

[19] = molecular target: Insulin-like growth factor 1 receptor (Homo sapiens) (UniProt P08069); settings: at 10 µM
[20] = molecular target: T3, Protein kinase C zeta type (Homo sapiens) (UniProt Q05513); settings: at 10 µM
T3 sequence (whole entry): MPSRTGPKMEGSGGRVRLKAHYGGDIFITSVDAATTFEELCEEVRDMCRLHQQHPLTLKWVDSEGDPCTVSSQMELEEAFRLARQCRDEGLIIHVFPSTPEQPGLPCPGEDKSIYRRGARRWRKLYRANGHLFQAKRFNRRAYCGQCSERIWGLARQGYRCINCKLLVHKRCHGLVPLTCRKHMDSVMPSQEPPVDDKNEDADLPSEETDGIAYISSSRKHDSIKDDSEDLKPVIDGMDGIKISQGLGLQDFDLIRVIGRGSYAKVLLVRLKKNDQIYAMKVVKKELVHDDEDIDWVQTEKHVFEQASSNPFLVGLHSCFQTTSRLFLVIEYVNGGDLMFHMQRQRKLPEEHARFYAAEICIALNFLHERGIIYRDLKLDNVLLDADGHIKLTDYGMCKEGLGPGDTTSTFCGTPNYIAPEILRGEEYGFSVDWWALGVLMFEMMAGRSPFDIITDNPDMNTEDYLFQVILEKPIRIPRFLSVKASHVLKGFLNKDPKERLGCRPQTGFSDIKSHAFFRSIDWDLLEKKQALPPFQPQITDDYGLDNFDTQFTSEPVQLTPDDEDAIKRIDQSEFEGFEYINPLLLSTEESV

Row | SMILES | residual activity [1] [%] | residual activity [2] [%] | residual activity [3] [%] | residual activity [4] [%] | residual activity [5] [%] | residual activity [6] [%] | residual activity [7] [%] | residual activity [8] [%] | residual activity [9] [%] | residual activity [10] [%] | residual activity [11] [%] | residual activity [12] [%] | residual activity [13] [%] | residual activity [14] [%] | residual activity [15] [%] | residual activity [16] [%] | residual activity [17] [%] | residual activity [18] [%] | residual activity [19] [%] | residual activity [20] [%]
1 | CC(=O)O/N=C1\C(=C2\C(=O)Nc3cc(Br)ccc32)Nc2ccccc21 | 87 | 4 | 0 | 14 | 2 | 95 | 85 | 84 | 43 | 93 | 76 | 93 | 74 | 22 | 9 | 3 | -1 | 142 | 110 | 95
2 | Nc1nc(Nc2ccc(S(N)(=O)=O)cc2)nn1C(=S)Nc1c(F)cccc1F | – | 3 | 2 | 4 | 0 | 30 | 47 | 12 | 0 | 25 | 21 | – | – | 10 | 4 | 13 | 1 | 109 | 98 | 77
3 | c1ccc(-c2n[nH]c3c2oc2ccccc23)cc1 | 64 | – | – | 95 | 67 | – | – | 98 | 58 | 92 | 61 | 90 | 48 | 71 | 51 | 98 | 81 | – | 139 | 117
4 | Nc1cccc(-c2cc3c(Oc4cccc(O)c4)ncnc3[nH]2)c1 | 91 | 27 | 3 | 22 | 6 | – | – | 95 | 54 | – | – | 86 | 45 | 4 | 1 | -3 | -1 | 99 | 124 | –
5 | CN(C)CCCn1cc(C2=C(c3c[nH]c4ccccc34)C(=O)NC2=O)c2ccccc21 | 7 | 18 | 2 | 24 | 3 | 90 | 53 | 69 | 21 | 87 | 35 | 43 | 12 | 74 | 54 | 113 | 84 | 127 | – | 16
6 | COc1cc2ncc(-c3ccccc3)nc2cc1OC | – | – | – | 93 | 138 | – | – | 96 | 97 | 100 | 100 | 76 | 64 | 69 | 56 | – | – | 133 | – | –
7 | CCN(CC)CCCCN1c2ccccc2Oc2ccc(Cl)cc21 | 95 | 133 | 124 | 103 | 129 | 103 | 113 | 108 | 96 | 97 | 99 | 81 | 36 | 101 | 103 | 109 | 112 | 136 | 90 | 112
8 | COc1cc2ncnc(Nc3ccc(Oc4ccccc4)cc3)c2cc1OC | 92 | 91 | 178 | 84 | 97 | 102 | 106 | 99 | 99 | 94 | 105 | – | – | 4 | 5 | 20 | 3 | 117 | 112 | 104
9 | N#CCCc1ccc2c(c1)-c1[nH]c3ccc([N+](=O)[O-])cc3c1CC(=O)N2 | – | 1 | 0 | -3 | 0 | – | – | 64 | 24 | – | – | – | 74 | 30 | 6 | 27 | 16 | 117 | 144 | 41
10 | CO[C@@H]1[C@H](N(C)C(=O)c2ccccc2)C[C@H]2O[C@]1(C)n1c3ccccc3c3c4c(c5c6ccccc6n2c5c31)C(=O)NC4 | 3 | 17 | 14 | 39 | 19 | 95 | 83 | 75 | 35 | 80 | 68 | 78 | 43 | 7 | 5 | – | 12 | 115 | 68 | 102
11 | CC[n+]1c(/C=C/N(C)c2ccccc2)n(-c2ccccc2)c2ccc(-c3nc4ccccc4s3)cc21 | 97 | 122 | – | 109 | 116 | 102 | 93 | 95 | 77 | 99 | – | 99 | 59 | 97 | 34 | 104 | 95 | 126 | 43 | 96
12 | COc1cccc(-c2cc(=O)c3ccccc3o2)c1N | 97 | – | 77 | 106 | 103 | 112 | 92 | 109 | 95 | 99 | 98 | 118 | 81 | 88 | 87 | 106 | 105 | 91 | 127 | 105
13 | C[C@@H](N)[C@H]1CC[C@H](C(=O)Nc2ccncc2)CC1 | 89 | 75 | 68 | 105 | 84 | 102 | 109 | 103 | 101 | 91 | 95 | 109 | 97 | – | 94 | 91 | 97 | 111 | 109 | 76
